Assay outcomes: PubChem BioAssay, National Center for Advancing Translational Sciences (NCATS)
KCNH2 3.1 block: qHTS for Inhibitors of KCHN2 3.1: Mutant qHTS | Potassium voltage-gated channel subfamily H member 2, brain isoform KCNH2 3.1 (human) | AID 720553, 2013 | activity change, % (tested at about 1.8 µM) | 340,000 tested, 0.95% active | U2OS KCNH2 3.1, thallium flux FluxOr; active compounds read low;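 active means maximum activity change below -70%; inconclusive means maximum activity change from -70% to -50%; inactive means maximum activity change above -50%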;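 further: thallium influx rate constant from kinetic fluorescence after stimulation buffer; on the % scale 0 is the no-effect control and ±100 the full control effect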
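U2OS cells transduced with KCNH2 3.1 mutant virus (1.77 x 10^8 /mL, 4 h), plated overnight at 37 C, loaded 45 min with FluxOr dye plus Red40 quencher. Thallium flux rate constant from kinetic reads after stimulation buffer, normalised to controls.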
Tb PGK inh: qHTS Assay to Find Inhibitors of Phosphoglycerate Kinase; PGK/GAPDH coupled, Kinase-Glo luminescence, 60 min; Potency, µM (series often up to 57.5 µM), without a hit: at the top dose activity change, negative = inhibition, actives largely listed as inhibitors; 380,000 tested, 0.043% active; AID 602233, 2012; further: potency means the concentration at half of the fitted maximal effect; on the % scale 0 is the no-effect control and ±100 the full control effect; nearly all actives have a fitted effect of over 60% in size
Target sequence (P07378 whole entry, looked up): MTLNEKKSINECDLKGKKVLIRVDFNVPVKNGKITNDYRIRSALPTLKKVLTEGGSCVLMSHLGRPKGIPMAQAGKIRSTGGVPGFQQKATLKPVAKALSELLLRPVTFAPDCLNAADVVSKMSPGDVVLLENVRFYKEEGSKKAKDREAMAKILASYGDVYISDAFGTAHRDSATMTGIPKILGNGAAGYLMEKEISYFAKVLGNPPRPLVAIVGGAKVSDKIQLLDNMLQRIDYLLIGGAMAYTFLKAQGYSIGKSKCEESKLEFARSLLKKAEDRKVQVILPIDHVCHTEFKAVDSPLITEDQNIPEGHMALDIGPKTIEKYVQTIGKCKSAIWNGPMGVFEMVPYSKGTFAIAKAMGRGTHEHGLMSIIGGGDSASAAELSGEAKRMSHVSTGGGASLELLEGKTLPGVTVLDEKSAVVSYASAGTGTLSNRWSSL
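Luminescent ATP detection (Kinase-Glo Plus) follows a 60-minute room-temperature incubation, with wells lacking PGK as controls. Buffer: 100 mM TEA (pH 7.6), 5 mM MgCl2, 0.01% Tween-20. Coupling enzyme GAPDH (100 nM final) supplies unstable 1,3-BPG in-well.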
GCN5L2 inh-1: qHTS Assay for Inhibitors of GCN5L2. Histone acetyltransferase KAT2A (Homo sapiens), Q92830. GCN5L2 HAT assay, ThioGlo1 CoA-SH fluorescence. Potency, µM (doses to about 58.9 µM), inactives show at the highest dose activity change, negative = inhibition, hits mostly inhibitors. 390,000 tested, 0.21% active; further: potency means the concentration at half of the fitted maximal effect; on the % scale 0 is the no-effect control and ±100 the full control effect
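Enzyme at 20nM final was mixed with library compounds for 15 min at room temperature. Peptide H3(1-25) at 75uM, acetyl-CoA at 70uM and ThioGlo1 at 50uM were then added. Plates were read immediately and after 20 min (Ex340nm/Em540nm).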
RGS4 inhibitor: Inhibitors of Regulator of G Protein Signaling (RGS) 4: qHTS; Regulator of G-protein signaling 4 (Homo sapiens), P49798; Transcreener GDP fluorescence polarization, RGS4-accelerated GTP hydrolysis; 390,000 tested, 0.039% active; Potency, µM (top dose mostly 114 µM), inactives show top-dose activity change, negative = inhibition, usual class: inhibitors; AID 504845, 2011; further: potency means the concentration at half of the fitted maximal effect; on the % scale 0 is the no-effect control and ±100 the full control effect; nearly all actives have a fitted effect of over 75% in size
Target sequence (P49798 whole entry, looked up): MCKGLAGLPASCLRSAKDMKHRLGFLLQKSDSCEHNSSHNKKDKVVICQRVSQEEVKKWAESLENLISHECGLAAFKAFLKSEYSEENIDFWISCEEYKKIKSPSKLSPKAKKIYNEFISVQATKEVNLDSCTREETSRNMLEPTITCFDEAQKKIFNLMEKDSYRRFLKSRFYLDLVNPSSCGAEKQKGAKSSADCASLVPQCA
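MLSMR compounds (23 nl, pin-transferred) preincubated 10 min at room temperature with a 500nM (2x) first reagent, then RGS4 at 900nM (2x) plus Transcreener GDP mix added; fluorescence polarization (620/688 nm) read before and after 90 min at 30 °C.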
Pin1 inh: qHTS Assay to Find Inhibitors of Pin1; Peptidyl-prolyl cis-trans isomerase NIMA-interacting 1 (Homo sapiens), Q13526; Pin1 FP peptide displacement, HiFluor488, 10 min; Potency, µM (doses to about 115 µM), for the others: at the highest dose activity, negative = inhibition, most hits filed as inhibitors; 390,000 tested, 0.009% active; active means well fitted inhibition curve with a large enough effect in the polarisation, with a control signal flat, not every such curve was filed as active; inconclusive means small, poorly fitted or top-dose-only effect, or effect the other way, or a change in a side signal; inactive means no such curve, though single readings can be large or run the other way; the % refers to the polarisation; further: potency means the concentration at half of the fitted maximal effect; on the % scale 0 is the no-effect control and ±100 the full control effect
KCNH2 WT inh: qHTS for Inhibitors of KCHN2 3.1: Wildtype qHTS | Voltage-gated inwardly rectifying potassium channel KCNH2 (Homo sapiens), Q12809 | U2OS, BacMam KCNH2, thallium flux FluxOr; active compounds read low | activity change, % at 1.84 µM | 340,000 tested, 0.37% active | AID 720551, 2013;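 active means maximum activity change below -70%; inconclusive means maximum activity change between -70% and -50%; inactive means maximum activity change above -50%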; further: on the % scale 0 is the no-effect control and ±100 the full control effect
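U2OS cells were transduced with wild-type KCNH2 virus (2.03 x 10^8 / mL) for 4 h at room temperature, then cultured overnight at 37 C. Thallium flux was read with FluxOr dye. Rate constants were normalized to DMSO controls.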
GCN5L2 inh-2: qHTS Assay for Inhibitors of GCN5L2: Hit confirmation; 140 tested, 70% active; GCN5L2 HAT, ThioGlo1 CoA fluorescence, 20 min; Potency, µM, most hits filed as inhibitors; shares compounds with GCN5L2 inh-1
* hit, by the source's call; i = inactive; ? = inconclusive; / = no result shown. Sampled rows, rich in hits. Any-hit rate of the full collection: about 1.2%. Unless noted, the call rests on the fitted dose curve; in most records, active means well fitted curve in the direction sought with a large enough effect; inconclusive means small, poorly fitted or top-dose-only effect, or another doubt; inactive means no such curve, though single readings can be large; an effect the other way counts as inactive or inconclusive.

SMILES | KCNH2 3.1 block | Tb PGK inh | GCN5L2 inh-1 | RGS4 inhibitor | Pin1 inh | KCNH2 WT inh | GCN5L2 inh-2
Cc1cccc(C)c1NC(=O)CN | -15 | 0% | -2% | 8% | -1% | 3 | /
Cc1cccc(N(CC(=O)NC(C)c2ccccc2)S(=O)(=O)c2ccccc2)c1C (configuration not stated) | / | 7% | -8% | 10% | ? | / | /
CC(C)c1nn2c(=O)cc(COC(=O)c3ccc(NC(=O)CCc4ccccc4)cc3)nc2s1 | / | -2% | 27% | -12% | -2% | / | /
CC(C)CSc1nnc(-c2ccccc2)c(-c2ccccc2)n1 | / | -6% | -9% | -1% | -2% | / | /
Cc1ccc(S(=O)(=O)Oc2ccc(/C=C3/C(=N)N4C(=NC3=O)SN=C4S(C)(=O)=O)cc2)cc1 | 1 | 0% | ? | ? | ? | 26 | 10*
Cc1c(CNC(C)CCc2ccccc2)c(C(=O)O)c(C)n1Cc1ccc(F)cc1Cl (configuration not stated) | / | 14% | 2% | -22% | -7% | / | /
O=C(NCCSc1c(-c2ccccc2)[nH]c2ccccc12)c1ccc(S(=O)(=O)N2CCOCC2)cc1 | / | -9% | -7% | 18% | 22% | / | /
O=C(Cc1ccc(Cl)cc1Cl)Nc1cccc(S(=O)(=O)Nc2ccccc2F)c1 | 5 | 0% | ? | -81% | 0% | 1 | ?
CCS(=O)(=O)C1=NN2C(=N)/C(=C\c3ccc(OS(=O)(=O)c4ccccc4)cc3)C(=O)N=C2S1 | 15 | 2% | 14µM* | ? | ? | -15 | 10*
COc1cc(/C=C2\CCc3c2nc2ccccc2c3C(=O)O)cc(OC)c1OC | -5 | ? | 13µM* | 1% | ? | -8 | 20*
CNC(=O)NC(=O)C(C)OC(=O)c1c2c(nc3ccccc13)/C(=C/c1cccs1)CC2 (configuration not stated) | -3 | 0% | 14µM* | 5% | ? | 3 | ?
COc1ccc(S(=O)(=O)N2CCN(C(=O)c3cc4c(s3)CCC4)CC2)cc1 | 15 | ? | 16µM* | ? | / | 11 | 18*
Cc1ccc(C(=O)N2CCc3cc(CNC(=O)CSc4ccccc4)ccc32)cc1 | / | -1% | -13% | 2% | 15% | / | /
Cc1nn(CC(=O)NCc2ccc(F)cc2)c2ccccc12 | / | -1% | 0% | 0% | -8% | / | /
O=C(O)c1ccc(-n2cccc2/C=C2/NC(=O)N(c3cccc(Cl)c3)C2=O)cc1 | 5 | ? | ? | ? | / | 11 | ?
O=C(c1ccco1)N1CCN(C(=O)N2CCCCC2)CC1 | 11 | -2% | -8% | -16% | 0% | -9 | /
O=C(O)c1cccc2c1C(=O)c1ccc(-c3ccc(F)cc3OCc3ccccc3)cc1S2(=O)=O | 29 | -3% | 22µM* | -13% | ? | -7 | ?
N#Cc1c(-c2cccs2)nc(SCc2ccc(Cl)cc2)[nH]c1=O | 4 | -8% | 25µM* | ? | / | 0 | 29*
COc1cc(CCc2ccccc2)c(C(=O)O)c(O)c1C/C=C(/C)CCC=C(C)C | -2 | ? | 14µM* | -18% | ? | -2 | 11*
CC(=O)n1cc(C(C[N+](=O)[O-])SCCN)c2ccccc21 (configuration not stated) | -5 | 3% | 25µM* | ? | 19% | -1 | 36*
CCOC(=O)c1cnc2cc(C)nn2c1-c1ccccc1 | -19 | 5% | 40µM* | -14% | -7% | -3 | 14*
CCOc1cc(/C=C2\CCCc3c2nc2ccccc2c3C(=O)O)ccc1OC | -10 | -6% | 25µM* | -43% | ? | 3 | ?
CC(C)c1ccc(/C=N/Nc2cc(N3CCOCC3)nc(N3CCOCC3)n2)cc1 | -42 | i | -5% | -39% | -1% | 5 | /
CCSc1ccccc1C(=O)Nc1ccc(S(=O)(=O)NC(C)=O)cc1 | -7 | -2% | 18µM* | -25% | -3% | -1 | ?
COc1c(C)cc(C(=O)C2CCCN(Cc3c(C)n(C)n(-c4ccccc4)c3=O)C2)cc1C (configuration not stated) | ? | 1% | 1% | -1% | 1% | 2 | /
SMILES | KCNH2 3.1 block | Tb PGK inh | GCN5L2 inh-1 | RGS4 inhibitor | Pin1 inh | KCNH2 WT inh | GCN5L2 inh-2
Fc1ccc(CNc2nc3c(-c4ccc(F)cc4)nnn3c3ccccc23)cc1 | / | -11% | 2% | -8% | 4% | / | /
COc1ccccc1NC(=O)Cc1nnc(SCC(=O)Nc2ccc(F)cc2F)n1C | 9 | -6% | -1% | -3% | 3% | -7 | /
Cc1ccc2c(c1C)NC(C(=O)O)C1CC=CC21 (configuration not stated) | 24 | ? | 22µM* | ? | 7.6µM* | 3 | 14*
COCCCn1c(=O)c2ccccc2n(Cc2cccc(C)c2)c1=O | -12 | 0% | 2% | 11% | -4% | -1 | /
N=c1c2c(ccn1CCc1ccccc1)Oc1ccc3ccccc3c1C2c1ccccc1 (configuration not stated) | / | / | / | / | 27% | / | /
COc1ccc(C(=O)C(C)OC(=O)CNC(=O)C2CCCCC2)cc1 (configuration not stated) | -13 | -7% | 0% | 10% | 2% | -4 | /
CC1=C(C(=O)Nc2cccnc2)C(c2cccc(Br)c2)n2nc(SCc3ccccc3)nc2N1 (configuration not stated) | / | -4% | 2% | 23% | 8% | / | /
COc1cccc(CNC(=O)C2CCN(C(=O)c3sccc3-n3cccc3)CC2)c1 | / | / | -4% | 17% | -1% | / | /
O=C(/C=C/c1ccccc1)Nc1cccc(S(=O)(=O)Nc2ccccc2F)c1 | -2 | -7% | ? | -102% | 0% | 2 | ?
CCC(C)Sc1ccc(-c2nc3ccccn3c2NCc2ccccc2)cc1OC (configuration not stated) | -7 | -10% | 22µM* | -4% | 5% | -9 | ?
Cc1nc(SCC(=O)c2ccc(F)cc2)n[nH]1 | 9 | 0% | 22µM* | ? | 6% | -6 | ?
CCc1noc(-c2ccc(NCc3ccccc3)c([N+](=O)[O-])c2)n1 | / | -6% | 0% | 8% | 7% | / | /
COCCCn1c(=S)[nH]c2ccc(N3CCOCC3)cc2c1=O | 4 | -1% | ? | -14% | 6% | -5 | 32*
